Compounds without any hit were thinned out: in the full panel of roughly 83,000, 20% have a hit.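 Method: cells in 96-well plates; compound added at one concentration; 48 h incubation; percent growth measured; values under 10 scored active.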 Calls of active or inactive are those of the source.
Legend:
Test in all cases: NCI-60 one-dose screen, 48 h (100 = growth as untreated, 0 = no growth, -100 = all killed)
Settings in all cases: 10 µM unless noted
[1] = test system: NCI-H23 lung
[2] = test system: NCI-H226 lung
[3] = test system: NCI-H322M lung
[4] = test system: HOP-62 NSCLC
[5] = test system: NCI-H460 lung
[6] = test system: HOP-92 NSCLC
[7] = test system: NCI-H522 lung
[8] = test system: A549/ATCC NSCLC
[9] = test system: 786-0 renal
[10] = test system: COLO 205 colon
[11] = test system: DU-145 prostate
[12] = test system: K-562 leukemia
[13] = test system: MALME-3M melanoma
[14] = test system: MDA-MB-231 breast
[15] = test system: RXF 393 renal
[16] = test system: SF-268 CNS
[17] = test system: SF-295 CNS
[18] = test system: UACC-257 melanoma
[19] = test system: M14 melanoma
[20] = test system: SF-539 CNS

Measured: growth

C/C(=C(/c1ccc(O)cc1)c1ccc(OCCN(C)C)cc1)c1ccccc1
inactive: [1] 81.9% | [2] 89.4% | [3] 77% | [4] 79.8% | [5] 93.7% | [6] 54.9% | [7] 71.8% | [8] 72.4% | [9] 89.5% | [10] 63.8% | [11] 98.1% | [12] 36.6% | [13] 79.9% | [14] 85.2% | [15] 69.3% | [16] 83.3% | [17] 98.1% | [18] 78.1% | [19] 65.1%

O=C1Nc2ccccc2C12CC(c1ccccc1)=NN2 (stereo unspecified)
inactive: [1] 70% | [2] 79.3% | [3] 66.3% | [4] 58.6% | [5] 33.2% | [6] 59.2% | [7] 24.6% | [8] 39.3% | [9] 61.7% | [10] 31.4% | [11] 88.1% | [12] 18.5% | [13] 40.1% | [14] 55.4% | [15] 90.6% | [16] 67.1% | [20] 47% | [19] 38.1%

O=C1Nc2ccccc2/C1=C/C(=N/c1nnc(-c2ccccc2)s1)c1ccccc1
active: [7] -59.3% | [9] -19.3% | [10] 2.53%
inactive: [1] 45.7% | [2] 86.5% | [3] 95.7% | [4] 57% | [5] 88.2% | [6] 45.4% | [8] 80.2% | [11] 34.4% | [12] 20.4% | [13] 37.8% | [14] 54.5% | [15] 27.1% | [16] 60.4% | [20] 52.7% | [19] 75.7%

O=S(=O)(NCCCNc1cc(-c2cn(-c3ccccc3)nc2-c2cccc(O)c2)ccn1)c1ccccc1
inactive: [1] 65.9% | [2] 41.9% | [3] 60.4% | [4] 77.3% | [5] 39% | [6] 45.2% | [7] 52.5% | [8] 35.8% | [9] 13.1% | [11] 53.7% | [13] 37.2% | [15] 36.7% | [16] 52.8% | [17] 11% | [19] 46.2%
active: [10] -12.1% | [12] 1.96% | [14] 9.24%

CC(=O)C1=C(O)C=C2Oc3c(C(=O)/C=C/c4cc(C(F)(F)F)cc(C(F)(F)F)c4)c(O)c(C)c(O)c3[C@]2(C)C1=O
active: [1] -55.8% | [2] -56.5% | [3] -44.8% | [4] -52.6% | [5] -32.6% | [6] -41.2% | [7] -36% | [8] -46.7% | [9] -46.3% | [10] -66.6% | [11] -71.4% | [12] -20.7% | [13] -65.6% | [14] -38.8% | [15] -48.6% | [16] -18.1% | [17] -17.4% | [18] -51.4% | [19] -59.1%

O=C1C[C@H](N2C(=O)c3ccccc3S2(=O)=O)C2CO[C@@H]1O2
inactive: [1] 89.3% | [2] 96.1% | [3] 103% | [4] 92.6% | [5] 103% | [6] 98.4% | [8] 89.1% | [9] 96.9% | [10] 64.1% | [11] 87.8% | [12] 55.6% | [13] 97.2% | [14] 110% | [15] 86.8% | [16] 102% | [17] 93.7% | [18] 84.3% | [19] 84.2%
active: [7] -45.6%

CCOC(=O)C(Cc1cc(I)c(O)c(I)c1)NC(=O)c1ccccc1 (stereo unspecified)
inactive: [1] 102% | [2] 93.1% | [3] 101% | [4] 78.8% | [5] 104% | [7] 87.5% | [8] 83.8% | [9] 97.6% | [10] 108% | [11] 109% | [12] 97.1% | [13] 99.5% | [14] 102% | [15] 99.1% | [16] 102% | [17] 101% | [18] 92.7% | [19] 99.3%
active: [6] -14.2%

Nc1ccc(N2CCOCC2)cc1
inactive: [1] 86.1% | [2] 102% | [3] 91.2% | [4] 90.8% | [5] 104% | [6] 114% | [7] 94.1% | [8] 110% | [9] 92.2% | [10] 123% | [11] 118% | [12] 102% | [13] 86.5% | [14] 96.1% | [15] 108% | [16] 107% | [18] 107% | [19] 94.1%

O=C1/C(=C/c2ccc(Cl)cc2Cl)CN(S(=O)(=O)c2ccccc2)C/C1=C\c1ccc(Cl)cc1Cl
active: [1] -37.6% | [3] -0.804% | [4] -2.25% | [5] -24.1% | [6] -3.29% | [7] -34.1% | [8] 3.06% | [9] -81.2% | [10] -15.9% | [11] 9.52% | [12] 0.787% | [14] -23.2% | [15] -87% | [16] 4.96% | [20] -54.1%
inactive: [2] 58.3% | [13] 36.8% | [19] 20.5%

COc1cc(OC)c(/C=C/S(=O)(=O)Cc2cnc(OC)c(N)c2)c(OC)c1
active: [5] 9.05% | [7] -2.15% | [8] 9.4% | [10] -49.2% | [11] 1.99% | [12] 9.4% | [17] 2.57%
inactive: [1] 30.8% | [2] 64.3% | [3] 33.2% | [4] 23.8% | [6] 85.9% | [9] 16.2% | [13] 67.3% | [14] 11.9% | [15] 45.5% | [16] 38% | [18] 62.4% | [19] 10.1%

c1ccc(-c2nc(N3CCOCC3)c3c4c(sc3n2)CCCCC4)nc1
active: [6] -2.36%
inactive: [1] 66.9% | [2] 50.4% | [3] 67.3% | [4] 61% | [5] 33.4% | [7] 29.5% | [8] 51% | [9] 75.9% | [10] 52.4% | [11] 71.5% | [12] 58% | [13] 32.6% | [14] 60.4% | [15] 55.4% | [16] 65.5% | [17] 49.2% | [18] 75.7% | [19] 67.6%

COc1cc(-c2cc(-c3nc4ccc(Cl)cc4[nH]3)[nH]n2)cc(OC)c1OC
inactive: [1] 45.5% | [2] 18.1% | [3] 51.4% | [4] 40.1% | [5] 60.4% | [6] 67.2% | [7] 45.3% | [8] 50% | [9] 65.1% | [10] 60.5% | [11] 57.8% | [12] 43.2% | [13] 50.4% | [14] 81.1% | [15] 46.6% | [16] 81.7% | [18] 62.9% | [19] 38.1%

Cc1[nH]n(-c2ccccc2)c2nc3nncc3c(-c3ccc(Cl)cc3)c12
inactive: [1] 103% | [2] 104% | [3] 114% | [4] 110% | [5] 102% | [6] 76.2% | [7] 105% | [8] 84.9% | [9] 100% | [10] 111% | [11] 103% | [12] 95.8% | [13] 132% | [14] 106% | [15] 107% | [16] 98.9% | [17] 105% | [18] 101% | [19] 114%

Source: PubChem BioAssay (NCI)
